# Results as given in PubChem BioAssay (EPA / NIEHS).
# Values joined by “and” are separate entries in the source; they are usually repeats but may differ in a detail not shown here. Identical values can stand only once. Inconclusive results are not listed. More than one record can exist for a structure, and the calls need not agree. Active and inactive are the calls of the source. Rule for the calls, unless noted: active = hit-call score of the fitted dose curve at least 0.9, where 1 is the maximum; inactive = score below 0.9.
# Columns and labels:
# [1] = target: Myc proto-oncogene protein (Homo sapiens) (UniProt P01106); assay: ATG_Myc_CIS: Attagene CIS-FACTORIAL HepG2 Assay for human Myelocytomatosis (Myc) Proto-Oncogene Transcription Factor (AID 2282990); conditions: HepG2, Attagene cis-reporter transcription factor activity; actives raise or lower the signal
# Sequence of Myc proto-oncogene protein (Homo sapiens) (P01106 whole entry, looked up): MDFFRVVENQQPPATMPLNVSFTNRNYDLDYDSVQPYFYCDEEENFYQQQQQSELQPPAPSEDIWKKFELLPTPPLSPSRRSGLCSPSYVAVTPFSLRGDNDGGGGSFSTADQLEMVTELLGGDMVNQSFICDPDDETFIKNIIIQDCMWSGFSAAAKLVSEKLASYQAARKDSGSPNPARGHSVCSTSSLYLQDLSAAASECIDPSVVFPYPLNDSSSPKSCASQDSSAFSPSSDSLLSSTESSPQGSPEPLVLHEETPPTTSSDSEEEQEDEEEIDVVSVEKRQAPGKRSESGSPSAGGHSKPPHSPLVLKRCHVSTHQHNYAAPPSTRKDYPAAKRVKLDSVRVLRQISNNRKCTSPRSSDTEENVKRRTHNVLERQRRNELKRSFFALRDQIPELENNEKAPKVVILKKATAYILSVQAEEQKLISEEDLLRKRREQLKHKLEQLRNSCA
# Method in brief: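 DMSO-normalised, bidirectionally fitted reporter mRNA signal. HepG2 cells transfected with cis reporter constructs, treated 24 h; transcripts detected by RT-PCR, 6-FAM primer extension and CE.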
# [2] = ATG_NRF2_ARE_CIS: Attagene CIS-FACTORIAL HepG2 Assay for human Nuclear Factor Erythroid 2 Related Factor 2 (NFR2) response to Antioxidant Response Elements (ARE) (AID 2282992); conditions: HepG2 Attagene ARE/NRF2 reporter, transcription factor activity; actives raise or lower the signal;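 for AC50: reporter mRNA level measured by RT-PCR and capillary electrophoresis fluorescence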
# Method in brief: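 Endogenous transcription factor activity in human liver HepG2 cells is tracked via a cis-element-driven reporter within a multiplexed set. mRNA induction is read by RT-PCR and capillary electrophoresis after 24 h, with DMSO as baseline.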
# [3] = ATG_Oct_MLP_CIS: Attagene CIS-FACTORIAL HepG2 Assay for human Octamer-Binding Transcription Factor (Oct) (AID 2282993); conditions: HepG2 Attagene cis-factorial Oct reporter, mRNA; actives raise or lower the signal
# Method in brief: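 Read-out: reporter mRNA via RT-PCR plus capillary electrophoresis of 6-FAM-labelled fragments. Transiently transfected HepG2, 24 h exposure, endogenous TF activity on cis elements. Gain or loss of signal fitted relative to DMSO.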
# [4] = target: Cellular tumor antigen p53 (Homo sapiens) (UniProt P04637); assay: ATG_p53_CIS: Attagene CIS-FACTORIAL HepG2 Assay for human p53 Transcription Factor (AID 2282994); conditions: HepG2 p53 cis-element reporter, Attagene mRNA; actives raise or lower the signal
# Sequence of Cellular tumor antigen p53 (Homo sapiens) (P04637 whole entry, looked up, the tested form may be a part): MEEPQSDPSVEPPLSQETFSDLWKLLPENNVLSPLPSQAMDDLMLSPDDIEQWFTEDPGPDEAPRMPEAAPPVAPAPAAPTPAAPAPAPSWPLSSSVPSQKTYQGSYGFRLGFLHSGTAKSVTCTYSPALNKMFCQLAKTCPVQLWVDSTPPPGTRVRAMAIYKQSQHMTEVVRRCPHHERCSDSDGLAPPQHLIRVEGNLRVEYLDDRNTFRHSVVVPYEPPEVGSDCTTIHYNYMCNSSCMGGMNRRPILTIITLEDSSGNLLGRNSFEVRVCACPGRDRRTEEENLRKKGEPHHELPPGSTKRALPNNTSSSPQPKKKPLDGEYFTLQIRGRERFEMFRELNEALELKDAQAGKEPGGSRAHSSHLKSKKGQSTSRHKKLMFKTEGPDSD
# Method in brief: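 Steps: transfect HepG2 with multiplexed cis reporter constructs; dose chemicals 24 h; extract RNA, reverse-transcribe, PCR-amplify reporter sequences; FAM-label, HpaI-digest, resolve fragments by CE. Activity fitted both directions relative to DMSO.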
# [5] = BSK_3C_TissueFactor: BioMAP Diversity Plus: 3C Assay for Tissue Factor Biomarker Activity (AID 2282997); conditions: BioMAP 3C HUVEC, tissue factor biomarker readout; actives raise or lower the signal
# Method in brief: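 After a 24 h chemical exposure of primary human umbilical vein endothelial cells, Tissue Factor levels were quantified by ELISA.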
# [6] = BSK_3C_uPAR: BioMAP Diversity Plus: 3C Assay for Urokinase-type plasminogen activator receptor (uPAR) Biomarker Activity (AID 2282998); conditions: BioMAP 3C HUVEC, uPAR biomarker ELISA; actives raise or lower the signal
# Method in brief: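 HUVEC primary cells; 24 h post-dose; uPAR by ELISA; gain or loss of signal fitted bidirectionally vs DMSO baseline.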
# [7] = BSK_3C_VCAM1: BioMAP Diversity Plus: 3C Assay for Vascular cell adhesion molecule 1 (VCAM1) Biomarker Activity (AID 2282999); conditions: BioMAP 3C HUVEC, VCAM1 ELISA, cytokine-stimulated; actives raise or lower the signal
# Method in brief: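 Vascular primary endothelium (human umbilical vein) was exposed to chemicals and assayed 24 h later. VCAM-1 levels came from ELISA, with DMSO serving as baseline for bidirectional fitting.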
# [8] = BSK_4H_Eotaxin3: BioMAP Diversity Plus: 4H Assay for Eotaxin 3 Biomarker Activity (AID 2283000); conditions: primary human endothelial cells (HUVEC); actives raise or lower the signal;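 for outcome: CCL26 protein level quantified by ELISA in parallel with SRB cytotoxicity check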
# Method in brief: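 Chemicals were added to human umbilical vein endothelium cultures, and Eotaxin-3 was quantified by ELISA at 24 h. Values were derived by bidirectional fitting with DMSO serving as negative control and activity baseline.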
# [9] = target: human Peroxisome Proliferator-activated Receptor alpha (PPARa), PPARA (gene 5465) (UniProt Q07869); assay: ATG_PPARa_TRANS: Attagene TRANS-FACTORIAL HepG2 Assay for human Peroxisome Proliferator-activated Receptor alpha (PPARa) (AID 2283001; active = hit-call score of the fitted dose curve at least 0.9, where 1 is the maximum;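 for AC50: potency for gain of reporter signal over DMSO so agonist or activator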)
# Sequence of human Peroxisome Proliferator-activated Receptor alpha (PPARa), PPARA (gene 5465) (Q07869 whole entry, looked up, the tested form may be a part): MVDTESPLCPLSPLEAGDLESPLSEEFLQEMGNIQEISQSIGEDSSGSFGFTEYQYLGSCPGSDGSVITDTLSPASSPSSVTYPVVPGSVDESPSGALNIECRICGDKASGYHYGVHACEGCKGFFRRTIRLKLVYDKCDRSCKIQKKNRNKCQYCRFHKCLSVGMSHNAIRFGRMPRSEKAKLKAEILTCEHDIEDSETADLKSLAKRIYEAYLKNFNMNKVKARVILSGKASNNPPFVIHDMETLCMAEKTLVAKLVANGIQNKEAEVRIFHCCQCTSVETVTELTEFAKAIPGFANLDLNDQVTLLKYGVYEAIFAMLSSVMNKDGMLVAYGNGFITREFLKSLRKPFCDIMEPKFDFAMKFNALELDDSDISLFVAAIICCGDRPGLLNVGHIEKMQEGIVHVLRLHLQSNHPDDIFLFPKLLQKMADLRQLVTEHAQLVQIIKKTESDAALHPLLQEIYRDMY
# Method in brief: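 Exposure: 24 h, transiently transfected HepG2 cells. Endpoint: GAL4-UAS reporter mRNA, RT-PCR with capillary electrophoresis fluorescence. Baseline: DMSO; increases fitted.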
# [10] = target: human Retinoic Acid Receptor beta (RARb), RARB (gene 5915) (UniProt P10826); assay: ATG_RARb_TRANS: Attagene TRANS-FACTORIAL HepG2 Assay for human Retinoic Acid Receptor beta (AID 2283004; active = hit-call score of the fitted dose curve at least 0.9, where 1 is the maximum)
# Sequence of human Retinoic Acid Receptor beta (RARb), RARB (gene 5915) (P10826 whole entry, looked up): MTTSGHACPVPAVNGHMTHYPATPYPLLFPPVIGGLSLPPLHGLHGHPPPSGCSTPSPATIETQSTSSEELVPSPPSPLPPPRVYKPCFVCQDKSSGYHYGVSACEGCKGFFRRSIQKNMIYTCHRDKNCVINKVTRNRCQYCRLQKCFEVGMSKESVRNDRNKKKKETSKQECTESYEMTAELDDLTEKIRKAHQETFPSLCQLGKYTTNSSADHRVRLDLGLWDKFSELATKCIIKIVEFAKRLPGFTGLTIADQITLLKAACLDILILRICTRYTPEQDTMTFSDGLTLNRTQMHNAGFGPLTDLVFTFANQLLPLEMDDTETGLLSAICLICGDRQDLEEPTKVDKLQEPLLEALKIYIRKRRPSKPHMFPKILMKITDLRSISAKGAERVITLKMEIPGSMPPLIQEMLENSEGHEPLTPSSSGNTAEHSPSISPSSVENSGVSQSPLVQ
# Method in brief: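 Transient transfection of HepG2 with multiple reporter units → chemical dosing, 24 h → total RNA isolation → RT with oligo(dT) → reporter-specific PCR, 6-FAM primer extension, HpaI digest → capillary electrophoresis. Positive direction vs DMSO control.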
# [11] = target: Retinoic acid receptor alpha (Homo sapiens) (UniProt P10276); assay: ATG_RARa_TRANS: Attagene TRANS-FACTORIAL HepG2 Assay for human Retinoic Acid Receptor alpha (RARa) (AID 2283005; active = hit-call score of the fitted dose curve at least 0.9, where 1 is the maximum)
# Sequence of Retinoic acid receptor alpha (Homo sapiens) (P10276 whole entry, looked up, the tested form may be a part): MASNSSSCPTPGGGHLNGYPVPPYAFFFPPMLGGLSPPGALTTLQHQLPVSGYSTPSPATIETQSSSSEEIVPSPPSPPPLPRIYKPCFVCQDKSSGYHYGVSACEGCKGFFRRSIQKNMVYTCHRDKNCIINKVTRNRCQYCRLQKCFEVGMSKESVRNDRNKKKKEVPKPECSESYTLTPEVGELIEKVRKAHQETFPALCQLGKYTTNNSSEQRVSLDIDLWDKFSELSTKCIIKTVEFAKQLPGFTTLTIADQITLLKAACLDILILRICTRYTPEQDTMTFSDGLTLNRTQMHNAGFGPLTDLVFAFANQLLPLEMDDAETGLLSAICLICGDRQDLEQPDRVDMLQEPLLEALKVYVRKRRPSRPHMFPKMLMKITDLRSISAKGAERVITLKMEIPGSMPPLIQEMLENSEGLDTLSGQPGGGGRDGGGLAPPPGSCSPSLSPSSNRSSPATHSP
# Method in brief: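 HepG2 cells transiently transfected with multiple reporter units expressing chimeric RARα-GAL4 fusion, with GAL4-UAS-driven reporters. After 24 h compound exposure, reporter mRNA induction quantified by RT-PCR and capillary electrophoresis with fluorescent labeling; gain-of-signal fitted relative to DMSO control.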
# [12] = BSK_3C_Proliferation: Cell Proliferation Assessment in the BioMAP Diversity Plus: 3C Assay (AID 2283006); conditions: primary human endothelial cells (HUVEC);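 for AC50: potency may reflect either rise or fall in cell number versus DMSO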
# Method in brief: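 HUVEC, sub-confluent; 48 h chemical exposure; 10% TCA fix, 0.1% SRB stain, A560 total protein. Gain or loss of signal fitted both directions vs DMSO control.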
# [13] = target: Peroxisome proliferator-activated receptor gamma (Homo sapiens) (UniProt P37231); assay: ATG_PPARg_TRANS: Attagene TRANS-FACTORIAL HepG2 Assay for human Peroxisome Proliferator-activated Receptor-gamma (PPARg) (AID 2283007; active = hit-call score of the fitted dose curve at least 0.9, where 1 is the maximum)
# Sequence of Peroxisome proliferator-activated receptor gamma (Homo sapiens) (P37231 whole entry, looked up): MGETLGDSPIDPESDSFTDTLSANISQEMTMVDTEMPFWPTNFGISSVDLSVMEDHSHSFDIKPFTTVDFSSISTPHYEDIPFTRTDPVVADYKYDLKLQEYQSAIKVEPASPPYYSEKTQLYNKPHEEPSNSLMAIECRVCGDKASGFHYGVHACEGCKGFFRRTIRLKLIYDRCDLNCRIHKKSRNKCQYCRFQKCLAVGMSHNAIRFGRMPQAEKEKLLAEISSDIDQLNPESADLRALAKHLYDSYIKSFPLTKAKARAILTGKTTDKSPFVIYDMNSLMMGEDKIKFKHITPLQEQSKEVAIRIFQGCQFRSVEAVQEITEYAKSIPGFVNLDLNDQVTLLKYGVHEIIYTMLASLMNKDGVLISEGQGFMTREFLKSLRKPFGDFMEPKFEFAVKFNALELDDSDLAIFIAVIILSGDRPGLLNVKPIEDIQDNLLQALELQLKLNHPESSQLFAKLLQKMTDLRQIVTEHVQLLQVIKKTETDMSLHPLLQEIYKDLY
# Method in brief: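 Multiplexed reporter transcription units in HepG2, 24 h dosing, reporter transcripts quantified by fluorescent RT-PCR and capillary electrophoresis. Increase over DMSO scored.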
# [14] = target: Nuclear receptor subfamily 1 group I member 2 (Homo sapiens) (UniProt O75469); assay: ATG_PXR_TRANS: Attagene TRANS-FACTORIAL HepG2 Assay for human Pregnane X Receptor (PXR) (AID 2283008; active = hit-call score of the fitted dose curve at least 0.9, where 1 is the maximum)
# Sequence of Nuclear receptor subfamily 1 group I member 2 (Homo sapiens) (O75469 whole entry, looked up, the tested form may be a part): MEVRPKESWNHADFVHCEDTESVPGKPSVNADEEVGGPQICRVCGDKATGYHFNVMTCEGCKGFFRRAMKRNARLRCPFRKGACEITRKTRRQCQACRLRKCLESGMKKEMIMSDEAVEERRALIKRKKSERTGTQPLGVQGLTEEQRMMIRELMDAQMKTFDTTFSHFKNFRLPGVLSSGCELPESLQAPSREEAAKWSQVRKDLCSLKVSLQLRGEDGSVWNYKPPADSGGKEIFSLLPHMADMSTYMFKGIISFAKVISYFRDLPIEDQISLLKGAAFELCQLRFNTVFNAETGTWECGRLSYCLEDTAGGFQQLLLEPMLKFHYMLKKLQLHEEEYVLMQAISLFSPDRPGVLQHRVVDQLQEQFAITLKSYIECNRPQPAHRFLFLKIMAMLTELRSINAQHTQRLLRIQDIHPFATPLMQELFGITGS
# Method in brief: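 HepG2 transfected (FuGene 6) with GAL4-UAS reporter units + PXR-Gal4 chimera; dosed 24 h. Total RNA → oligo(dT) RT → PCR → 6-FAM primer extension → HpaI cut → CE. Gain-of-signal vs DMSO.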
# [15] = target: human Retinoic Acid Receptor gamma (RARg), RARG (gene 5916) (UniProt P13631); assay: ATG_RARg_TRANS: Attagene TRANS-FACTORIAL HepG2 Assay for human Retinoic Acid Receptor gamma (RARg) (AID 2283009; active = hit-call score of the fitted dose curve at least 0.9, where 1 is the maximum)
# Sequence of human Retinoic Acid Receptor gamma (RARg), RARG (gene 5916) (P13631 whole entry, looked up, the tested form may be a part): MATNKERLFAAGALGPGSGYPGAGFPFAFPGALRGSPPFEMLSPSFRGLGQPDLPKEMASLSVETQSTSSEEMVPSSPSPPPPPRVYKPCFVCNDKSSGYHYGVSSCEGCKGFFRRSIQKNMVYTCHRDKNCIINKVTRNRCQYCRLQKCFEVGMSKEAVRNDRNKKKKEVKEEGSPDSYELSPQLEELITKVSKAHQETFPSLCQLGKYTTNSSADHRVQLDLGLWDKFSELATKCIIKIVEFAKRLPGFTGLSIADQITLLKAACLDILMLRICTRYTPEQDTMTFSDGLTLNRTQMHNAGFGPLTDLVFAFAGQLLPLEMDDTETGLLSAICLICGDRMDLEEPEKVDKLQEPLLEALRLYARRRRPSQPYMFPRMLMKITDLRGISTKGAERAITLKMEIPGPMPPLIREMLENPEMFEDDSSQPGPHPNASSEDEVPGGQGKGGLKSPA
# Method in brief: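 Readout: reporter transcript levels via RT-PCR, 6-FAM primer-extension labelling, HpaI digestion and capillary electrophoresis. Cells: HepG2 carrying transfected RARg-GAL4 chimera plus UAS reporter set. Dosing 24 h; DMSO negative control.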
# [16] = ATG_NF_kB_CIS: Attagene CIS-FACTORIAL HepG2 Assay for human Nuclear Factor Kappa B (NF-kB) (AID 2282991); conditions: HepG2 Attagene cis-factorial NF-kB reporter mRNA; actives raise or lower the signal
# Method in brief: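 HepG2, transient multi-reporter transfection, cis promoter elements (endogenous TFs). 24 h exposure. Total RNA → RT → PCR → 6-FAM label → HpaI → CE. Gain/loss vs DMSO.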
# [17] = target: human Peroxisome Proliferator-activated Receptor delta (PPARd), PPARD (gene 5467) (UniProt Q03181); assay: ATG_PPARd_TRANS: Attagene TRANS-FACTORIAL HepG2 Assay for human Peroxisome Proliferator-activated Receptor delta (PPARd) (AID 2283002; active = hit-call score of the fitted dose curve at least 0.9, where 1 is the maximum)
# Sequence of human Peroxisome Proliferator-activated Receptor delta (PPARd), PPARD (gene 5467) (Q03181 whole entry, looked up, the tested form may be a part): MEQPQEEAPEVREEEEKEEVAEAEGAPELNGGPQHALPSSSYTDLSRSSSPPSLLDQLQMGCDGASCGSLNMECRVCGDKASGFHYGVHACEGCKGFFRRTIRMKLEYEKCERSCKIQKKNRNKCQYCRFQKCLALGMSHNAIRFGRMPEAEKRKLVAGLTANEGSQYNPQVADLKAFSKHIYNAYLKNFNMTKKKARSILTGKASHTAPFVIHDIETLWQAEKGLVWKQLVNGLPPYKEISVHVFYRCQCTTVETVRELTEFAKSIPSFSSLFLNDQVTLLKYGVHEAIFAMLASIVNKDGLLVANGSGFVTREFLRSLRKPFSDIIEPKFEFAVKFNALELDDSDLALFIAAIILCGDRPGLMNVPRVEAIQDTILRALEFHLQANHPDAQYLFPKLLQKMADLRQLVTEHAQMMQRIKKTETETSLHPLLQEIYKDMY
# Method in brief: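 Measured quantity: GAL4-UAS reporter transcript induction in HepG2 after 24 h chemical dosing, with NR-Gal4 chimeras supplied by transient transfection. Detection by RT-PCR and capillary electrophoresis; upward fit against DMSO.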
# [18] = read-out: Intercellular Adhesion Molecule 1 (ICAM1), ICAM1 (gene 3383); assay: BSK_3C_ICAM1: BioMAP Diversity Plus: 3C Assay for Intercellular Adhesion Molecule 1 (ICAM1) Biomarker Activity (AID 2283003); conditions: primary human endothelial cells (HUVEC); actives raise or lower the signal
# Method in brief: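 ELISA read-out of ICAM-1; HUVEC (primary human), 3C system, 24 h post-dosing; bidirectional fit vs DMSO baseline.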
# [19] = target: Retinoic acid receptor RXR-alpha (Homo sapiens) (UniProt P19793); assay: ATG_RXRa_TRANS: Attagene TRANS-FACTORIAL HepG2 Assay for human Retinoid X Receptor alpha (RXRa) (AID 2283012; active = hit-call score of the fitted dose curve at least 0.9, where 1 is the maximum)
# Method in brief: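 Read-out: fluorescent reporter-transcript fragments quantified by capillary electrophoresis after RT-PCR. Transiently transfected HepG2 cells carrying GAL4-UAS reporters and NR-GAL4 chimeras were exposed to chemical for 24 h; activity scored as increase over DMSO.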
# [20] = target: human RAR-related Orphan Receptor beta (RORb), RORB (gene 6096) (UniProt Q92753); assay: ATG_RORb_TRANS: Attagene TRANS-FACTORIAL HepG2 Assay for human RAR-related Orphan Receptor beta (RORb) (AID 2283010; active = hit-call score of the fitted dose curve at least 0.9, where 1 is the maximum)
# Sequence of human RAR-related Orphan Receptor beta (RORb), RORB (gene 6096) (Q92753 whole entry, looked up, the tested form may be a part): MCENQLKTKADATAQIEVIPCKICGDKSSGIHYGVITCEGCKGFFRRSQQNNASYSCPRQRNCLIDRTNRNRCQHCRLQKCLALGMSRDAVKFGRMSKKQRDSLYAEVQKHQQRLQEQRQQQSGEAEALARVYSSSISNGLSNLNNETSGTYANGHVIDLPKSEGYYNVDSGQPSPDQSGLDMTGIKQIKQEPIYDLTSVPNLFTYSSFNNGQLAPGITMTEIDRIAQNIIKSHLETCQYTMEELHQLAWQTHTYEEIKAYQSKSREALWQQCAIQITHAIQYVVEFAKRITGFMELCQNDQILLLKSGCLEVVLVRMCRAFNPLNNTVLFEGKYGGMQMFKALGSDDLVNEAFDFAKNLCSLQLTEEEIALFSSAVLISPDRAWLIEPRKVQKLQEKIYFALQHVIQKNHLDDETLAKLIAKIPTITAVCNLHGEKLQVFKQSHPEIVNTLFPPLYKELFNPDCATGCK
# Method in brief: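 HepG2, transient MRTU transfection (GAL4-UAS reporters, exogenous NR-Gal4 chimeras); 24 h compound exposure; total RNA → RT-PCR → 6-FAM primer extension → HpaI digest → CE fluorescence. Positive direction vs DMSO baseline.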
compound,measurement,setting,value
COc1ccc(O)c(C(C)(C)C)c1,outcome,[1],inactive
same,AC50,[2],39 µM (active)
same,AC50,[3],143 µM (active)
same,outcome,[4],inactive
same,outcome,[5],inactive
same,outcome,[6],inactive
same,outcome,[7],inactive
same,outcome,[8],inactive
same,outcome,[9],inactive
same,outcome,[10],inactive
same,outcome,[11],inactive
same,outcome,[12],inactive
same,outcome,[13],inactive
same,AC50,[14],4.55 µM (active)
same,outcome,[15],inactive
CCNc1nc(NC(C)C)nc(SC)n1,outcome,[1],inactive
same,outcome,[16],inactive
same,outcome,[2],inactive
same,outcome,[3],inactive
same,outcome,[5],inactive
same,outcome,[6],inactive
same,outcome,[8],inactive
same,outcome,[9],inactive
same,outcome,[17],inactive
same,outcome,[18],inactive
same,outcome,[12],inactive
same,outcome,[13],inactive
same,outcome,[14],inactive
same,outcome,[19],inactive
C[C@]12CCC(=O)C=C1CC[C@@H]1[C@@H]2CC[C@]2(C)C(=O)CC[C@@H]12,outcome,[1],inactive
same,outcome,[2],inactive
same,outcome,[3],inactive
same,outcome,[4],inactive
same,outcome,[5],inactive
same,outcome,[6],inactive
same,outcome,[8],inactive
same,outcome,[17],inactive
same,outcome,[10],inactive
same,outcome,[11],inactive
same,outcome,[12],inactive
same,outcome,[13],inactive
same,AC50,[14],7.27 µM (active) and 26.8 µM (active)
same,outcome,[14],inactive
same,outcome,[15],inactive
same,outcome,[19],inactive
O=C(O)C(F)(F)C(F)(F)C(F)(F)C(F)(F)C(F)(F)F,outcome,[1],inactive
same,outcome,[2],inactive
same,outcome,[3],inactive
same,outcome,[4],inactive
same,outcome,[5],inactive
same,outcome,[6],inactive
same,outcome,[7],inactive
same,outcome,[8],inactive
same,AC50,[9],36.7 µM (active) and 70.9 µM (active)
same,outcome,[17],inactive
same,outcome,[11],inactive
same,outcome,[12],inactive
same,outcome,[13],inactive
same,outcome,[14],inactive
O=C(NC(=O)c1cc(F)c(F)cc1Cl)Nc1cc(F)ccc1N1CCC(C(=O)O)CC1,outcome,[1],inactive
same,AC50,[2],16.5 µM (active)
same,outcome,[3],inactive
same,outcome,[4],inactive
same,outcome,[5],inactive
same,outcome,[6],inactive
same,outcome,[8],inactive
same,outcome,[9],inactive
same,outcome,[12],inactive
same,AC50,[13],954 nM (active)
same,outcome,[14],inactive
same,outcome,[20],inactive
O=C(O)C(F)(F)C(F)(F)C(F)(F)C(F)(F)C(F)(F)C(F)(F)C(F)(F)C(F)(F)F,outcome,[1],inactive
same,AC50,[2],50.9 µM (active) and 35.5 µM (active) and 13 µM (active)
same,AC50,[3],50 µM (active)
same,outcome,[3],inactive
same,AC50,[4],217 µM (active)
same,outcome,[4],inactive
same,AC50,[5],30 µM (active) and 46 µM (active)
same,outcome,[5],inactive
same,AC50,[6],25 µM (active) and 51.6 µM (active)
same,outcome,[6],inactive
same,AC50,[8],40.2 µM (active) and 43.3 µM (active)
same,outcome,[8],inactive
same,AC50,[9],15.9 µM (active) and 27.4 µM (active) and 22.5 µM (active)
same,outcome,[17],inactive
same,AC50,[12],49.7 µM (active) and 48 µM (active)
same,outcome,[12],inactive
same,AC50,[13],43.4 µM (active) and 70 µM (active) and 42.3 µM (active)
same,AC50,[14],47.5 µM (active) and 104 µM (active) and 50 µM (active)
same,outcome,[15],inactive
same,outcome,[20],inactive
same,outcome,[19],inactive
